Among the data in PubChem BioAssay (EPA / NIEHS) are outcome and AC50 values, retold here.

Activity calls are given as the source filed them. Rule for the calls: active = hit-call score of the fitted dose curve at least 0.9, where 1 is the maximum; inactive = score below 0.9.

Test [1] is described as follows: BSK_4H_SRB: Viability Assessment in the BioMAP Diversity Plus: 4H Assay (AID 2283027).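 For AC50: curves fitted both ways versus DMSO so AC50 may be loss or gain.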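 Note: cells exposed to compound for 24 h before staining.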 The settings on record: primary human endothelial cells (HUVEC). A digest of the protocol:
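HUVEC, 24 h post-dose; 10% TCA fix, 0.1% SRB stain, A560 nm. Total protein = overt cytotoxicity, parallel to biomarker read. Bidirectional fit vs DMSO baseline.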

A short description of test [2]: BSK_BE3C_SRB: Viability Assessment in the BioMAP Diversity Plus: BE3C Assay (AID 2283028).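 For AC50: fitted both ways so AC50 may mark signal gain or loss versus DMSO.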 The settings on record: primary human bronchial epithelial cells. A digest of the protocol: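 Primary human bronchial epithelium; chemical dosing, 24 h; 10% TCA fix, 0.1% SRB stain, A560; bidirectional fit vs DMSO baseline.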
Read-out in test [3]: Thrombomodulin, THBD (gene 7056)
The test can be described thus: BSK_3C_Thrombomodulin: BioMAP Diversity Plus: 3C Assay for Thrombomodulin Biomarker Activity (AID 2283029). The settings on record: primary human endothelial cells (HUVEC); actives raise or lower the signal. The gist of the method:
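Endothelial cells from umbilical vein are dosed with test chemical and incubated 24 h. Thrombomodulin is then quantified by ELISA, with DMSO serving as negative control and activity baseline.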

Read-out in test [4]: Urokinase-type plasminogen activator receptor (uPAR), PLAUR (gene 5329)
Put plainly: BSK_4H_uPAR: BioMAP Diversity Plus: 4H Assay for Urokinase-type plasminogen activator receptor (uPAR) Biomarker Activity (AID 2283030). The settings on record: primary human endothelial cells (HUVEC); actives raise or lower the signal. The gist of the method: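 HUVEC, 24 h post-dose; uPAR by ELISA; bidirectional fit vs DMSO baseline.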

Read-out in test [5]: Vascular endothelial growth factor receptor 2 (Homo sapiens) (UniProt P35968)
The test can be described thus: BSK_4H_VEGFRII: BioMAP Diversity Plus: 4H Assay for Vascular endothelial growth factor receptor 2 (VEGFR2) Biomarker Activity (AID 2283031). The settings on record: primary human endothelial cells (HUVEC); actives raise or lower the signal. The gist of the method:
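HUVEC (human primary), 4H system; 24 h post-dose; VEGFRII by ELISA; bidirectional curve fit vs DMSO baseline; gain or loss of signal scored.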

Read-out in test [6]: Vascular cell adhesion molecule 1 (VCAM1), VCAM1 (gene 7412)
Put plainly: BSK_4H_VCAM1: BioMAP Diversity Plus: 4H Assay for Vascular cell adhesion molecule 1 (VCAM1) Biomarker Activity (AID 2283033).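 For outcome: cell-surface VCAM-1 protein measured by ELISA.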 The settings on record: primary human endothelial cells (HUVEC); actives raise or lower the signal. A digest of the protocol: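 Chemicals are added to primary human umbilical vein endothelial cells. After 24 h, VCAM-1 levels are measured by ELISA. Values come from bidirectional fitting referenced to DMSO.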

Read-out in test [7]: Interferon-gamma inducible Protein 10 (IP10), CXCL10 (gene 3627)
The test can be described thus: BSK_BE3C_IP10: BioMAP Diversity Plus: BE3C Assay for Interferon-gamma inducible Protein 10 (IP10) Biomarker Activity (AID 2283034). The settings on record: primary human bronchial epithelial cells; actives raise or lower the signal. The gist of the method:
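IP-10 quantified by ELISA serves as the endpoint. Cells: primary human bronchial epithelium, read 24 h after compound addition. Activity is derived by bidirectional fitting with DMSO as negative control.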

Read-out in test [8]: Monokine induced gamma interferon (MIG), CXCL9 (gene 4283)
The test can be described thus: BSK_BE3C_MIG: BioMAP Diversity Plus: BE3C Assay for Monokine induced gamma interferon (MIG) Biomarker Activity (AID 2283035).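 For outcome: MIG protein measured by ELISA in BE3C cultures after 24 h of dosing.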 The settings on record: primary human bronchial epithelial cells; actives raise or lower the signal. A digest of the protocol: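 Dose cells (human primary bronchial epithelial), incubate 24 h, quantify MIG by ELISA, then fit concentration–response in both directions relative to DMSO control.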

Read-out in test [9]: Transforming growth factor beta 1 (TGFb1), TGFB1 (gene 7040)
Put plainly: BSK_BE3C_TGFb1: BioMAP Diversity Plus: BE3C Assay for Transforming growth factor beta 1 (TGFb1) Biomarker Activity (AID 2283036;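 for outcome: TGF-b1 protein level measured by ELISA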). The settings on record: primary human bronchial epithelial cells; actives raise or lower the signal. A digest of the protocol:
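Bronchial epithelial primary cells are treated with test chemical, then TGF-b1 is quantified by ELISA after 24 hours. Values derive from bidirectional fitting against DMSO, with cytotoxicity checked by SRB staining in parallel cultures.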

Read-out in test [10]: Plasminogen activator inhibitor-1 (PAI1), SERPINE1 (gene 5054)
The test can be described thus: BSK_BE3C_PAI1: BioMAP Diversity Plus: BE3C Assay for Plasminogen activator inhibitor-1 (PAI1) Biomarker Activity (AID 2283037). The settings on record: primary human bronchial epithelial cells; actives raise or lower the signal. A digest of the protocol: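 Values derive from bidirectional fitting against DMSO baseline of PAI-1 levels, measured by ELISA in human bronchial epithelial cells 24 h after compound addition.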

Read-out in test [11]: urokinase plasminogen activator (uPA), PLAU (gene 5328)
Put plainly: BSK_BE3C_uPA: BioMAP Diversity Plus: BE3C Assay for urokinase plasminogen activator (uPA) Biomarker Activity (AID 2283038).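 For outcome: uPA protein level quantified by ELISA in cell cultures; uPA read one day after compound addition.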 The settings on record: primary human bronchial epithelial cells; actives raise or lower the signal. The gist of the method:
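ELISA read-out of uPA in human lung primary bronchial epithelial cultures, 24 h post-dosing. Gain or loss of signal fitted bidirectionally relative to DMSO baseline; cytotoxicity checked in parallel cultures via SRB total protein stain.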

Read-out in test [12]: Urokinase-type plasminogen activator receptor (uPAR), PLAUR (gene 5329)
The test can be described thus: BSK_BE3C_uPAR: BioMAP Diversity Plus: BE3C Assay for Urokinase-type plasminogen activator receptor (uPAR) Biomarker Activity (AID 2283039).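 For outcome: uPAR protein level measured by ELISA on the cells; cells exposed to compound for one day before measurement.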 The settings on record: primary human bronchial epithelial cells; actives raise or lower the signal. The gist of the method:
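Steps: dose human primary bronchial epithelial cells, incubate 24 h, measure uPAR by ELISA, then fit gain- or loss-of-signal response bidirectionally relative to DMSO.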

Read-out in test [13]: Interleukin-6 (IL6), IL6 (gene 3569)
The test can be described thus: BSK_CASM3C_IL6: BioMAP Diversity Plus: CASM3C Assay for Interleukin-6 (IL6) Biomarker Activity for (AID 2283040). The settings on record: primary human coronary artery smooth muscle cells; actives raise or lower the signal.

Read-out in test [14]: Tissue plasminogen activator (tPA), PLAT (gene 5327)
The test can be described thus: BSK_BE3C_tPA: BioMAP Diversity Plus: BE3C Assay for Tissue plasminogen activator (tPA) Biomarker Activity (AID 2283041).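 For outcome: tPA level quantified by ELISA one day after compound addition.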 The settings on record: primary human bronchial epithelial cells; actives raise or lower the signal. A digest of the protocol: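 Gain- or loss-of-signal in tPA, measured by ELISA, derived by bidirectional fitting against DMSO. Cells: human primary bronchial epithelial; read at 24 h after chemical dosing.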

Read-out in test [15]: Interleukin-8 (IL8), CXCL8 (gene 3576)
Put plainly: BSK_CASM3C_IL8: BioMAP Diversity Plus: CASM3C Assay for Interleukin-8 (IL8) Biomarker Activity (AID 2283042).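 Note: IL-8 protein level quantified by ELISA.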 The settings on record: primary human coronary artery smooth muscle cells; actives raise or lower the signal.

Read-out in test [16]: Human Leukocyte Antigen - DR isotype (HLADR), HLA-DRA (gene 3122)
The test can be described thus: BSK_CASM3C_HLADR: BioMAP Diversity Plus: CASM3C Assay for Human Leukocyte Antigen - DR isotype (HLADR) Biomarker Activity (AID 2283043).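 Note: cell-surface HLA-DR protein level quantified by ELISA.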 The settings on record: primary human coronary artery smooth muscle cells; actives raise or lower the signal.

Read-out in test [17]: Macrophage colony-stimulating factor (MCSF), CSF1 (gene 1435)
The test can be described thus: BSK_CASM3C_MCSF: BioMAP Diversity Plus: CASM3C Assay for Macrophage colony-stimulating factor (MCSF) Biomarker Activity (AID 2283044).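 Note: M-CSF protein amount quantified by ELISA after 24 h exposure.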 The settings on record: primary human coronary artery smooth muscle cells; actives raise or lower the signal.

Read-out in test [18]: Low-density lipoprotein receptor (LDLR), LDLR (gene 3949)
The test can be described thus: BSK_CASM3C_LDLR: BioMAP Diversity Plus: CASM3C Assay for Low-density lipoprotein receptor (LDLR) Biomarker Activity (AID 2283045).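 Note: LDLR protein level on the cell surface quantified by ELISA.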 The settings on record: primary human coronary artery smooth muscle cells; actives raise or lower the signal.

Read-out in test [19]: Monocyte Chemoattractant Protein-1 (MCP1), CCL2 (gene 6347)
The test can be described thus: BSK_CASM3C_MCP1: BioMAP Diversity Plus: CASM3C Assay for Monocyte Chemoattractant Protein-1 (MCP1) Biomarker Activity (AID 2283046).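 Note: MCP-1 level quantified by ELISA 24 h after dosing.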 The settings on record: primary human coronary artery smooth muscle cells; actives raise or lower the signal.

Read-out in test [20]: Human Leukocyte Antigen - DR isotype (HLADR), HLA-DRA (gene 3122)
The test can be described thus: BSK_BE3C_HLADR: BioMAP Diversity Plus: BE3C Assay for Human Leukocyte Antigen - DR isotype (HLADR) Biomarker Activity (AID 2283032). The settings on record: primary human bronchial epithelial cells; actives raise or lower the signal. The gist of the method: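 Chemicals are dosed onto BE3C bronchial epithelial cultures of human origin and left 24 h. HLA-DR is then measured by ELISA, and the endpoint is fitted in both directions using DMSO as the activity baseline.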

Consider `O=C(Oc1ccccc1)c1cccc(C(=O)Oc2ccccc2)c1`, for which the outcome in [1], in test [2], in [3], in [4], in test [5] and in test [6] was inactive. In addition, the result in test [7], in test [8], in test [9], in test [10], in test [11] and in test [12] was inactive. The outcome in test [13], in test [14], in [15], in test [16], in test [17] and in test [18] was inactive. Besides, the outcome in test [19] was inactive.

A word on the AC50: it is the midpoint of the concentration-response curve, whichever way the signal moves. On to `COc1ccc(C(=O)Nc2nc3ccccc3c(NCc3ccccc3)c2C#N)cc1`, for which the outcome in test [1], in test [2], in [3], in test [4], in test [5] and in test [20] was inactive. For the same compound, the outcome in test [6], in [7], in test [8], in [9], in test [10] and in [11] was inactive. Besides, the result in [12], in test [13], in [14], in test [15], in [16] and in [17] was inactive. Also, the outcome in test [19] was inactive. Besides, the AC50 in test [18] is 9.66 µM (active).

On to `Cc1c(C)c2c(c(C)c1O)CCC(C)(COc1ccc(CC3SC(=O)NC3=O)cc1)O2` (stereo unspecified), for which the half-maximal activity concentration (AC50) is 23 µM (active) in test [1]; 28.4 µM (active) in test [2]; 28.6 µM (active) in test [4]; 31.8 µM (active) in test [6]; 14.2 µM (active) in test [7]; 31.8 µM (active) in [8]. Besides, the AC50 in [9] was 26.2 µM (active); in [10] it was 14.7 µM (active); in test [11], 15.3 µM (active); in test [12], 29.6 µM (active); in test [14], 9.19 µM (active). The result in [3], in test [5], in [13], in [15], in test [16] and in [17] was inactive. In addition, the result in [18] and in [19] was inactive.

Regarding `O=Cc1ccccc1C=O`, the result in test [1], in test [2], in [3], in test [4], in test [5] and in test [20] was inactive. Further, the result in [6], in test [7], in test [8], in test [9], in test [10] and in test [11] was inactive. Moreover, the outcome in test [12], in test [14], in test [15], in test [16], in test [17] and in [18] was inactive. In addition, in test [19], the outcome was inactive.

On to `O=C1NC(=O)C(c2ccccc2)(c2ccccc2)N1`, for which the result in test [1], in test [2], in test [3], in test [4], in [5] and in test [20] was inactive. The result in test [6], in test [7], in test [8], in [9], in [10] and in [11] was inactive. The result in test [12], in test [13], in test [14], in [15], in test [16] and in test [17] was inactive. Also, the result in [18] and in test [19] was inactive.

`CCN(CC)CCOc1ccc(C(=C(Cl)c2ccccc2)c2ccccc2)cc1`: the AC50 was 13.1 µM (active) in test [1]; 27.8 µM (active) in [2]; 5.39 µM (active) in test [3]; 13 µM (active) in [4]; 15.2 µM (active) in test [20]; 11.6 µM (active) in test [6]. Moreover, the half-maximal activity concentration (AC50) was 15.3 µM (active) in [7]; 25.7 µM (active) in test [8]; 16.1 µM (active) in test [9]; 26.1 µM (active) in [10]; 26 µM (active) in test [11]; 26.3 µM (active) in [12]. Moreover, the half-maximal activity concentration (AC50) in test [13] was 31.6 µM (active); in test [14] it was 11.1 µM (active); in test [15], 32 µM (active); in [16] it was 23.9 µM (active); in test [17], 26.2 µM (active); in [18], 30.6 µM (active). Besides, the AC50 in test [19] was 33 µM (active). Moreover, the result in [5] was inactive.

Regarding `CC(C)c1cccc(C(C)C)c1`, the outcome in [1], in test [2], in [3], in test [4], in test [5] and in test [6] was inactive. Besides, the result in test [7], in [8], in [9], in [10], in test [11] and in [12] was inactive. For the same compound, the result in test [13], in [14], in test [15], in test [16], in test [17] and in [18] was inactive. For the same compound, the outcome in test [19] was inactive.
